Measured values published in PubChem BioAssay (NCATS).
Records with an inconclusive call do not appear. Where a call stands in place of a potency, no number is given. Active and inactive are the calls of the source. The call rests on the fitted dose curve; in most records, active means well fitted curve in the direction sought with a large enough effect; inconclusive means small, poorly fitted or top-dose-only effect, or another doubt; inactive means no such curve, though single readings can be large; an effect the other way counts as inactive or inconclusive.

Experiments:
[1] = biological target: Glutathione peroxidase 1 (Homo sapiens) (UniProt P07203); assay: Primary qHTS Assay for Inhibitors of Recombinant Selenoprotein Glutathione Peroxidase 1 (GPX1) (AID 1845191); further: nearly all actives have a fitted effect of over 65% in size
Outline: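 GPX1 10 nM, GR 100 nM, GSH 1 mM, NADPH 0.5 mM, CHP 0.5 mM (final). 30-min cpd preincubation, RT. Ex340/Em450 read t=0, t=15 min.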

[2] = biological target: Phospholipid hydroperoxide glutathione peroxidase GPX4 (Homo sapiens) (UniProt P36969); assay: Primary qHTS Assay for Inhibitors of Recombinant Selenoprotein Glutathione Peroxidase 4 (GPX4) (AID 1845192); further: nearly all actives have a fitted effect of over 65% in size
Outline: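 qHTS, GR-coupled: GPX4 200 nM + cpd 30 min RT → GSH 1 mM, NADPH 0.5 mM, GR 100 nM → CHP 0.5 mM start; fluor 340/450 at t0 and t15 min; no-enzyme wells as control.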

[3] = biological target: Luciferin 4-monooxygenase (Photinus pyralis) (UniProt P08659); assay: Primary firefly luciferase (FLuc) qHTS assay for identification of artifact compounds. (AID 1845220); further: nearly all actives have a fitted effect of over 60% in size
Outline: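 In this counter-screen for luciferase artifacts, test compounds met substrate (10 uM each luciferin and ATP) before 10 nM enzyme started the reaction. Light output was measured 5 min later.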

[4] = Primary fluorescence-based thiol-reactive (MSTI) qHTS assay for identification of artifact compounds. (AID 1845221); further: nearly all actives have a fitted effect of over 65% in size; further: potency means the concentration at half of the fitted maximal effect
Outline: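 Curve-fitted percent inhibition (4-parameter Hill) derived from fluorescence, Ex 525/Em 598 nm, scaled with Acetyl-MSTI and MSTI; 1 h incubation at room temperature.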

[5] = tested on: Nanoluciferase (engineered Oplophorus gracilirostris luciferase); assay: Primary Nanoluciferase (NLuc) qHTS assay for identification of artifact compounds. (AID 1845222);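 further: NLuc secreted into diluted conditioned medium of S16 cells; series mostly up to about 54 µM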
Outline: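 Using secreted nanoluciferase in S16 culture medium (0.22 um filtered, 1:55 dilution), compounds were preincubated 15 min at RT. Signal was generated with Nano-Glo reagent (1:100) over 5 min.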

[6] = Primary redox qHTS assay for identification of artifact compounds. (AID 1845223)
Outline: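 Redox-cycling detection via DTT (250 uM final) oxidation coupled to Amplex Red (25 uM)/HRP (250 mU/mL) in HBSS. 15 min preincubation plus 30 min after DTT, room temperature. Ex/Em 525/598 nm; 4-parameter Hill fit against DMSO and 10 uM DA3003.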

Phospholipid hydroperoxide glutathione peroxidase GPX4 (Homo sapiens), sequence (P36969 whole entry, looked up): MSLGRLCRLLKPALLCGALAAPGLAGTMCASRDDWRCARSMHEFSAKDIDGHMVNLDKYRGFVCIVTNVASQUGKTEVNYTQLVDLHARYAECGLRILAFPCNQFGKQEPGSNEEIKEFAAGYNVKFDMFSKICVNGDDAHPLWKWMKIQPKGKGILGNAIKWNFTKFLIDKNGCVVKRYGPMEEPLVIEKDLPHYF
Glutathione peroxidase 1 (Homo sapiens), sequence (P07203 whole entry, looked up): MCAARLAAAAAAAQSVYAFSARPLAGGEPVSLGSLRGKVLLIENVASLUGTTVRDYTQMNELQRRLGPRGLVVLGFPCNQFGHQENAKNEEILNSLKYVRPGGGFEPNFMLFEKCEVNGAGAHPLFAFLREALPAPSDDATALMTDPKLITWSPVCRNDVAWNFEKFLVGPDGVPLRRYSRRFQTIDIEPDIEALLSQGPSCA

SMILES | Potency [1] | Potency [2] | Potency [3] | Potency [4] | Potency [5] | Potency [6]
CC(=O)OCC(=O)[C@@]12O[C@@H]1C[C@H]1[C@@H]3CC=C4C[C@@H](O)CC[C@]4(C)[C@H]3CC[C@@]12C | inactive | inactive | inactive | inactive | inactive | inactive
Cc1sc2c(c1C)C(c1ccc(Cl)cc1)=N[C@@H](CC(=O)Nc1ccc(OCCOCCOCCOCCNc3cccc4c3C(=O)N(C3CCC(=O)NC3=O)C4=O)cc1)c1nnc(C)n1-2 (stereo not given in full) | inactive | inactive | inactive | inactive | inactive | inactive
C=C1C(=O)OC2/C=C(\CO)CC/C=C(\C=O)C(O)C(OC(=O)C(C)CC)C12 (stereo not given) | inactive | inactive | inactive | 14.7 µM (active) | inactive | inactive
CCC(CC)(NC(=O)C(C)C)C(=O)N[C@@H](CCCN=C(N)N)C(=O)NC1(C(=O)NC(c2ccc(F)cc2)c2ccc(F)cc2)CCCC1 | inactive | inactive | inactive | inactive | inactive | inactive
O=C(CNC(=O)c1cccc(C(F)(F)F)c1)N[C@@H]1CCN(Cc2ccc(Cl)cc2)C1 | inactive | inactive | inactive | inactive | inactive | inactive
COc1cc2ncnc(Nc3cccc(I)c3)c2cc1OC | inactive | inactive | inactive | inactive | inactive | inactive
O=C(Nc1cccc2cccnc12)c1ccc(N2C(=O)[C@@H]3C4C=CC(C4)[C@@H]3C2=O)cc1 | inactive | inactive | inactive | inactive | inactive | inactive
CC(C)(O)C(=O)N1CCN(c2ccc(C(F)(F)F)c(C3=C(c4c[nH]c5ccccc45)C(=O)NC3=O)c2)CC1 | inactive | inactive | inactive | 3.36 µM (active) | inactive | inactive
Cc1nc(Nc2ccc(F)cc2)nc(N2CCc3ccccc3C2C)c1C (stereo not given) | inactive | inactive | inactive | inactive | inactive | inactive
COc1cccc(-c2cn(-c3ccc(CCN4CCC(O)CC4)cc3)c3ncnc(N)c23)c1 | inactive | inactive | inactive | inactive | inactive | inactive
CCOc1nc(NC(=O)Cc2cc(OC)ccc2OC)cc(N)c1C#N | inactive | inactive | inactive | inactive | inactive | inactive
N#Cc1cccc(C(=O)Nc2cc(-c3ccccc3)nn2-c2ccccc2)c1 | inactive | inactive | inactive | inactive | inactive | inactive
C[C@H](Oc1cc(-c2cnn(C3CCNCC3)c2)cnc1N)c1c(Cl)ccc(F)c1Cl | inactive | inactive | inactive | inactive | inactive | inactive
CCNc1nc(Nc2cc(F)c(C(=O)N3CCOCC3)cc2OC)ncc1C(F)(F)F | inactive | inactive | inactive | inactive | inactive | inactive
COC(=O)/C=C/C=C/C(=O)OC1C=C2COC(=O)C2(O)C2(C)CCCC(C)(C)C12 (stereo not given) | inactive | inactive | inactive | inactive | inactive | inactive
COC(=O)C(Cc1ccc(OCCn2c(=O)sc3cc(C(=O)c4ccccc4)ccc32)cc1)C(=O)OC | inactive | inactive | inactive | inactive | inactive | inactive
C=C[C@]1(C)C[C@H](O)[C@H]2C(=C)C(=O)O[C@@H]2[C@H]1C(=C)CO | inactive | inactive | inactive | inactive | inactive | inactive
Cc1nc(C#Cc2ccnc(Cl)c2)c(C)n1-c1ccc(OC(F)(F)F)cc1 | inactive | inactive | inactive | inactive | inactive | inactive
C/C=C(\C)C(=O)OC1C(C)C2(O)C(C=C(CO)CC3(O)C(=O)C(C)=CC32)C2C(C)(C)C12OC(=O)C(C)C (stereo not given) | inactive | inactive | inactive | inactive | inactive | inactive
CCN1CCN(Cc2ccc(NC(=O)c3ccc(C)c(Oc4ncnc5[nH]c(C)cc45)c3)cc2C(F)(F)F)CC1 | inactive | inactive | inactive | inactive | inactive | inactive
